Data on 20 molecules can be found in PubChem BioAssay (NCATS).

Experiment [1] addresses Rap guanine nucleotide exchange factor 3 (Homo sapiens) (UniProt O95398). The experiment can be described thus: Confirmatory qHTS for antagonist of cAMP-regulated guanine nucleotide exchange factor 3 (EPAC1) (AID 1645880). Further: nearly all actives have a fitted effect of over 55% in size. Further: potency means the concentration at half of the fitted maximal effect.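 On activity, negative = inhibition: plate controls were DMSO only for no effect and full effect of the ATA control for full effect.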 The following applies: EPAC1 Rap1B-BODIPY-GDP exchange, fluorescence; activity, negative = inhibition: at 115 µM (top of the series). The method, boiled down:
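Released BODIPY-GDP fluoresces less than Rap1-bound BODIPY-GDP; the signal is followed at 480/540 nm at 5-min intervals over 30 min, after 5 min at room temperature. Reactions contain 100 nM EPAC1, 250 nM RAP1B-BODIPY-GDP and 50 uM GDP; results are normalized to ATA and DMSO.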
Background: Quantitative high-throughput screening tests each substance at several concentrations.

The target is the same in experiment [2]. Briefly: Confirmatory qHTS for agonist of cAMP-regulated guanine nucleotide exchange factor 3 (EPAC1) (AID 1645881). Further: nearly all actives have a fitted effect of over 75% in size. Further: potency means the concentration at half of the fitted maximal effect.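 On activation: EPAC1 catalysed release of BODIPY-GDP from Rap1B seen as fluorescence loss; 100% = effect of cAMP agonist control.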
For experiment [3], the target named is Rap guanine nucleotide exchange factor 4 (Homo sapiens) (UniProt Q8WZA2). The experiment can be described thus: Confirmatory qHTS for agonist of cAMP-regulated guanine nucleotide exchange factor 4 (EPAC2) (AID 1645884).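 Further: nucleotide exchange releases bodipy-GDP from Rap1 and this lowers its fluorescence; nearly all actives have a fitted effect of over 65% in size.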 Further: potency means the concentration at half of the fitted maximal effect. On activation: on the % scale 0 is the no-effect control and ±100 the full control effect.
Rap guanine nucleotide exchange factor 4 (Homo sapiens), sequence (Q8WZA2 whole entry, looked up): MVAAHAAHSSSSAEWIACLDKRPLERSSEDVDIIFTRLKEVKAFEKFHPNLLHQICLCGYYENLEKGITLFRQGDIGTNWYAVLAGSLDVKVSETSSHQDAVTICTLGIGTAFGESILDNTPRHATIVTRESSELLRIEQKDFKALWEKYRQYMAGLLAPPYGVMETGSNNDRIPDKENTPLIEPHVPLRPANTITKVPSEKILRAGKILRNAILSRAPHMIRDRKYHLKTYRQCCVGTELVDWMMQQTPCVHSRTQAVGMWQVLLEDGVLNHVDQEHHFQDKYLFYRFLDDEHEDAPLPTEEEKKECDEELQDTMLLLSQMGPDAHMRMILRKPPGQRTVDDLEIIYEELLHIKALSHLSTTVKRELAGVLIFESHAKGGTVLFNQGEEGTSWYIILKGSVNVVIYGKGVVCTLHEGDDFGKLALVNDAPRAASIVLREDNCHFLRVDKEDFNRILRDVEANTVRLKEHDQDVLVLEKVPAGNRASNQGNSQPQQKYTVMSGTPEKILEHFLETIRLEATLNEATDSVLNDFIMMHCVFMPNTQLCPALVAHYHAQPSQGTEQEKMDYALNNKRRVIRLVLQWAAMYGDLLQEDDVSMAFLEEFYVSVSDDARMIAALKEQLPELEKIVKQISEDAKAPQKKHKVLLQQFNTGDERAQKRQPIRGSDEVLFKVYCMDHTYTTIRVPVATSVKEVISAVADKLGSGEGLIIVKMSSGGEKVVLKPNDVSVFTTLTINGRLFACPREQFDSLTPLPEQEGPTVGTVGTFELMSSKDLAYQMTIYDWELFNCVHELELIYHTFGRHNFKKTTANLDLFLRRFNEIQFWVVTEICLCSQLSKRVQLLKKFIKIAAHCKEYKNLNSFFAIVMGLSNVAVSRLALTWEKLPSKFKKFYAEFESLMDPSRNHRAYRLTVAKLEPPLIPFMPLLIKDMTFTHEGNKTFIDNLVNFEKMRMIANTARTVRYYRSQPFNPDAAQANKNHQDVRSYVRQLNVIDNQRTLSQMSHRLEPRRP
The target is the same in experiment [4]. Briefly: Confirmatory qHTS for antagonist of cAMP-regulated guanine nucleotide exchange factor 4 (EPAC2) (AID 1645885). Further: nearly all actives have a fitted effect of over 25% in size. Further: potency means the concentration at half of the fitted maximal effect. On activity change, negative = inhibition: on the % scale 0 is the no-effect control and ±100 the full control effect.
For experiment [5], the target named is Rap guanine nucleotide exchange factor 3 (Homo sapiens) (UniProt O95398). Briefly: Counterscreen qHTS for antagonist of cAMP-regulated guanine nucleotide exchange factor 3 (EPAC1) (AID 1645888). Further: % of control where 0% means no effect. The procedure, abridged:
(§1)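 Rap1B-BODIPY-GDP 250 nM + GDP 50 uM; cpds 7-pt, final 9.74 nM–152 uM (activator mode) or from 7.32 nM upwards (inhibitor mode); RT; FI 480/540 nm at 5 and 30 min, then ± cAMP, reread.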
In general terms: Counterscreens check selectivity or assay interference.

For experiment [6] the target is unchanged. Briefly: Counterscreen qHTS for agonist of cAMP-regulated guanine nucleotide exchange factor 3 (EPAC1) (AID 1645889). Further: nearly all actives have a fitted effect of over 40% in size. Further: potency means the concentration at half of the fitted maximal effect. On activation: % of control where 0% means no effect. The method, boiled down: as §1

Structures are written as SMILES. Results filed as inconclusive are left out. Values without a mark were called inactive. Active and inactive are the calls of the source. The call rests on the fitted dose curve; in most records, active means well fitted curve in the direction sought with a large enough effect; inconclusive means small, poorly fitted or top-dose-only effect, or another doubt; inactive means no such curve, though single readings can be large; an effect the other way counts as inactive or inconclusive.

Rap guanine nucleotide exchange factor 3 (Homo sapiens), sequence (O95398 whole entry, looked up): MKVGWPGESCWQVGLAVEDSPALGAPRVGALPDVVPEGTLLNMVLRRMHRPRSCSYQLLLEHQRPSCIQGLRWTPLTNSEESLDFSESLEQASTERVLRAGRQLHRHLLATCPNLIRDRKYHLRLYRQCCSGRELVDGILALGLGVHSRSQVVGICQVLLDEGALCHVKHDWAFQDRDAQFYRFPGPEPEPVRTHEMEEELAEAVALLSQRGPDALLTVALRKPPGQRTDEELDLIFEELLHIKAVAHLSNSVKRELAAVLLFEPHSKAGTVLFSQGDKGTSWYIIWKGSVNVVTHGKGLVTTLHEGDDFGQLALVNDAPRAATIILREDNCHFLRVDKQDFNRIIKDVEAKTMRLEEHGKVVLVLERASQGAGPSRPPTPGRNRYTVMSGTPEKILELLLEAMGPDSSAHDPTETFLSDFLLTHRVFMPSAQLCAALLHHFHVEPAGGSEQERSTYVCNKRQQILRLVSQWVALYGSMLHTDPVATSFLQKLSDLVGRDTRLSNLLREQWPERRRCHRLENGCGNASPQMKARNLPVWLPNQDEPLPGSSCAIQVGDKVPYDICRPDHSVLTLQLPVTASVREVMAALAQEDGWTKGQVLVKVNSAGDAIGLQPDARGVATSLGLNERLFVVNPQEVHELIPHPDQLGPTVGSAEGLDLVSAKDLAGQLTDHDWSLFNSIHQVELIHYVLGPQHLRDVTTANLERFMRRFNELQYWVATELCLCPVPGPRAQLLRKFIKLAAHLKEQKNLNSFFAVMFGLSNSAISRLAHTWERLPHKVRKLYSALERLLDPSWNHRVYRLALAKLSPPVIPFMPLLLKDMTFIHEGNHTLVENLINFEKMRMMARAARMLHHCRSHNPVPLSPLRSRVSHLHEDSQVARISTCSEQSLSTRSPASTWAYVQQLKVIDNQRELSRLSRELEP

Turning to `CC1Cc2nc(SCC(=O)N3CCCc4ccccc43)n(C)c(=O)c2S1` (stereo not given), the Potency result in experiment [1], in experiment [2] and in experiment [4] was “inactive” each time. For the same molecule, the activation in experiment [3] is -4.86% [at 17.1 µM, percent relative to cAMP agonist control]; in experiment [6] it was 4.66% [at 30.8 µM]. For the same molecule, the activity change, negative = inhibition in experiment [5] is -11.9% [at 30.8 µM].
For `O=C1NC(=S)S/C1=C\c1coc2ccc(O)cc2c1=O`, in experiment [1], the Potency was 39.8 µM (active). The Potency entry in experiment [2] and in experiment [4] was “inactive” each time. Besides, the activation in experiment [3] is 11% [at 17.1 µM, percent relative to cAMP agonist control]; in experiment [6], -0.252% [at 30.8 µM]. In experiment [5], the activity change, negative = inhibition is -13.4% [at 30.8 µM].
For `O=C(COc1ccccc1[N+](=O)[O-])Nc1cccc(C(=O)Nc2ccccc2C(=O)O)c1`, the Potency in experiment [1] was 23.9 µM (active). For the same molecule, the Potency result in experiment [2], in experiment [3], in experiment [4], in experiment [5] and in experiment [6] was “inactive” throughout.
Turning to `O=c1c(-c2ccc(F)cc2)[n+]([O-])c2ccccc2n1OCc1ccccn1`, the Potency entry in experiment [1], in experiment [2] and in experiment [4] was “inactive” in each case. In addition, the activation in experiment [3] is -8.77% [at 17.1 µM, percent relative to cAMP agonist control]; in experiment [6] it was 6.02% [at 30.8 µM]. For the same molecule, the activity change, negative = inhibition in experiment [5] is 1.53% [at 30.8 µM].
In the case of `CCOc1cnc(-c2c(-c3c(Cl)cccc3Cl)noc2C)o1`, the Potency result in experiment [1], in experiment [2] and in experiment [4] was “inactive” throughout. In addition, the activation in experiment [3] was 1.16% [at 17.1 µM, percent relative to cAMP agonist control]; in experiment [6], 12% [at 30.8 µM]. Besides, in experiment [5], the activity change, negative = inhibition was -6.2% [at 30.8 µM].
As to `O=C(NCc1ccco1)c1sc(=S)n2c1[nH]c(=O)c1ccccc12`, the Potency in experiment [1] was 14.1 µM (active). For the same molecule, the Potency result in experiment [2] and in experiment [4] was “inactive” in each case. Further, the activation was 1.94% [at 17.1 µM, percent relative to cAMP agonist control] in experiment [3] and -8.6% [at 30.8 µM] in experiment [6]. For the same molecule, the activity change, negative = inhibition in experiment [5] was 3.28% [at 30.8 µM].
For the molecule `Cc1cc(Br)ccc1-n1[nH]c(C)c(C=Nc2cccc3nsnc23)c1=O`, the Potency entry in experiment [1], in experiment [2], in experiment [3], in experiment [4], in experiment [5] and in experiment [6] was “inactive” in each case.
On to `COc1ccc(N(C(=O)c2ccco2)S(=O)(=O)c2cc(OC)ccc2OC)cc1`, for which the Potency result in experiment [1], in experiment [2], in experiment [3], in experiment [4], in experiment [5] and in experiment [6] was “inactive” throughout.
`COc1cc2c(cc1OC)CN(C(C)C(=O)N1CCc3ccccc31)CC2` (stereo not given): the Potency entry in experiment [1], in experiment [2], in experiment [3], in experiment [4], in experiment [5] and in experiment [6] was “inactive” in each case.
Take `COc1ccc(C)cc1-n1c(-c2ccc(Cl)cc2)cc2c1CC(C)(C)CC2=O`: the Potency entry in experiment [1], in experiment [2], in experiment [3], in experiment [5] and in experiment [6] was “inactive” each time. Further, the outcome in experiment [4] was “inactive [at 12.7 µM]”.
For the molecule `Cc1[nH][nH]c(=O)c1C(c1c(C)[nH][nH]c1=O)c1cn(Cc2cccc3ccccc23)c2ccccc12`, the Potency in experiment [1] is 75.7 µM (active); in experiment [6], 12.6 µM (active). The Potency entry in experiment [2], in experiment [3], in experiment [4] and in experiment [5] was “inactive” throughout.
On to `COC(=O)[C@H](CC(C)C)NC(=O)CC[C@H]1O[C@@H](n2ccc(=O)[nH]c2=O)[C@H](O)[C@@H]1O`, for which the Potency entry in experiment [1], in experiment [2], in experiment [3], in experiment [4], in experiment [5] and in experiment [6] was “inactive” in each case.
As to `O=C(Nc1nc2ccc(Cl)cc2s1)C1CCCO1` (stereo not given), the Potency entry in experiment [1], in experiment [2] and in experiment [4] was “inactive” in each case. The activation was 6.17% [at 17.1 µM, percent relative to cAMP agonist control] in experiment [3] and 15.7% [at 30.8 µM] in experiment [6]. In experiment [5], the activity change, negative = inhibition is 0.458% [at 30.8 µM].
In the case of `CCN(CC)c1ccc2c(c1)OC(N)=C(C#N)C2c1cccnc1` (stereo not given), the Potency entry in experiment [1] and in experiment [5] was “inactive” throughout. For the same molecule, the Potency in experiment [2] was 89.1 µM (active); in experiment [3], 100 µM (active); in experiment [4], 75.7 µM (active); in experiment [6], 35.5 µM (active).
As to `CCN(CC)c1ccc2cc(C(C)=O)c(=O)oc2c1`, the Potency result in experiment [1], in experiment [4] and in experiment [5] was “inactive” in each case. The Potency is 89.1 µM (active) in experiment [2], 100 µM (active) in experiment [3] and 50.1 µM (active) in experiment [6].
As for `O=C1C(=Cc2ccco2)CCC1=Cc1ccco1`, the Potency entry in experiment [1], in experiment [2], in experiment [3], in experiment [5] and in experiment [6] was “inactive” each time. Moreover, the Potency in experiment [4] is 60.1 µM (active).
For the molecule `Cc1ccc(C)c(S(=O)(=O)Nc2ccc(C(=O)NCC(c3ccco3)N(C)C)cc2)c1` (stereo not given), the Potency entry in experiment [1], in experiment [2] and in experiment [4] was “inactive” each time. Also, the activation was 5.83% [at 17.1 µM, percent relative to cAMP agonist control] in experiment [3] and 6.54% [at 30.8 µM] in experiment [6]. In experiment [5], the activity change, negative = inhibition was -1.62% [at 30.8 µM].
For `COc1cc(/C=C(\C#N)c2nc3ccc(C)cc3[nH]2)cc([N+](=O)[O-])c1O`, the Potency in experiment [1] is 33.8 µM (active); in experiment [4], 75.7 µM (active). In addition, the Potency result in experiment [2], in experiment [3], in experiment [5] and in experiment [6] was “inactive” each time.
For the molecule `COc1ccc(OC)c(NS(=O)(=O)c2cc3c4c(c2)CCN4C(=O)CC3)c1`, the Potency result in experiment [1], in experiment [2], in experiment [3], in experiment [4], in experiment [5] and in experiment [6] was “inactive” each time.
As for `COc1cccc(NS(=O)(=O)c2ccc3c(c2)C2C=CCC2C(c2ccc(C(=O)O)cc2)N3)c1` (stereo not given), the Potency in experiment [1] is 9.53 µM (active). For the same molecule, the Potency entry in experiment [2], in experiment [3], in experiment [4], in experiment [5] and in experiment [6] was “inactive” throughout.
